Laboratory results taken from the supplement of paper PMC8728848.
Only a selection was taken, and the strongest signals are over-represented in it overall.

Legend:
Assay in all cases: glycan array binding signal (z-score within array); higher = stronger binding
Conditions in all cases: glycan notation: IUPAC condensed, linker removed
[1] = molecular target: Fuc(a1-2)Gal(b1-3)GalNAc(b1-3)Gal(a1-4)Gal(b1-4)Glc
Method in brief: (§1)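 Columns mapping to the same glycan were averaged after glycan names were converted to IUPAC-condensed notation. The data come from 3228 arrays in the Consortium for Functional Glycomics database, limited to those with an available protein sequence. Binding is reported as a within-array Z-score averaged across arrays of one protein sequence and across linkers.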

[2] = molecular target: Fuc(a1-2)Gal(b1-3)GlcNAc(b1-3)Gal(b1-4)Glc
Method in brief: as §1

[3] = molecular target: Fuc(a1-2)Gal(b1-3)[Fuc(a1-4)]GlcNAc
Method in brief: as §1

Fuc(a1-2)Gal(b1-4)Glc = molecular target: Fuc(a1-2)Gal(b1-4)Glc
Method in brief: as §1

[4] = molecular target: Fuc(a1-2)[Gal(a1-3)]Gal(b1-4)GlcNAc(b1-2)Man(a1-3)[Fuc(a1-2)[Gal(a1-3)]Gal(b1-4)GlcNAc(b1-2)Man(a1-6)]Man(b1-4)GlcNAc(b1-4)GlcNAc
Method in brief: as §1

[5] = molecular target: Fuc(a1-2)[Gal(a1-4)]Gal(b1-4)GlcNAc
Method in brief: as §1

[6] = molecular target: Fuc(a1-2)[GalNAc(a1-3)]Gal(b1-3)GlcNAc(b1-2)Man(a1-3)[Fuc(a1-2)[GalNAc(a1-3)]Gal(b1-3)GlcNAc(b1-2)Man(a1-6)]Man(b1-4)GlcNAc(b1-4)GlcNAc
Method in brief: as §1

[7] = molecular target: Fuc(a1-2)[GalNAc(a1-3)]Gal(b1-4)[Fuc(a1-3)]GlcNAc(b1-3)GalNAc
Method in brief: as §1

[8] = molecular target: Fuc(a1-3)[Gal(b1-4)]GlcNAc(b1-6)GalNAc
Method in brief: as §1

[9] = molecular target: Gal(a1-3)Gal(b1-3)GlcNAc(b1-2)Man(a1-3)[Gal(a1-3)Gal(b1-3)GlcNAc(b1-2)Man(a1-6)]Man(b1-4)GlcNAc(b1-4)GlcNAc
Method in brief: as §1

[10] = molecular target: Gal(a1-3)Gal(b1-3)GlcNAc(b1-3)GalNAc
Method in brief: as §1

Gal(a1-3)GalNAc = molecular target: Gal(a1-3)GalNAc
Method in brief: as §1

Gal(b1-3)Gal = molecular target: Gal(b1-3)Gal
Method in brief: as §1

Gal(b1-3)Gal(b1-4)GlcNAc = molecular target: Gal(b1-3)Gal(b1-4)GlcNAc
Method in brief: as §1

Gal(b1-3)GalNAc = molecular target: Gal(b1-3)GalNAc
Method in brief: as §1

[11] = molecular target: Gal(b1-3)GalNAc(a1-3)[Fuc(a1-2)]Gal(b1-4)Glc
Method in brief: as §1

Gal(b1-3)GalNAc(b1-3)Gal = molecular target: Gal(b1-3)GalNAc(b1-3)Gal
Method in brief: as §1

[12] = molecular target: Gal(b1-3)GalNAc(b1-4)Gal(b1-4)Glc
Method in brief: as §1

[13] = molecular target: Gal(b1-3)GalNAc(b1-4)[Neu5Ac(a2-3)]Gal(b1-4)Glc
Method in brief: as §1

Gal(b1-3)GlcNAc6S = molecular target: Gal(b1-3)GlcNAc6S
Method in brief: as §1

[14] = molecular target: Gal(b1-3)[Fuc(a1-4)]GlcNAc
Method in brief: as §1

[15] = molecular target: Gal(b1-3)[GlcNAc(b1-6)]GalNAc
Method in brief: as §1

[16] = molecular target: Gal(b1-3)[Neu5Ac(a2-6)]GalNAc
Method in brief: as §1

Gal(b1-4)Glc6S = molecular target: Gal(b1-4)Glc6S
Method in brief: as §1

[17] = molecular target: Gal(b1-4)GlcNAc(b1-2)Man(a1-3)Man(b1-4)GlcNAc(b1-4)GlcNAc
Method in brief: as §1

[18] = molecular target: Gal(b1-4)GlcNAc(b1-2)Man(a1-3)[GlcNAc(b1-4)][Gal(b1-4)GlcNAc(b1-2)Man(a1-6)]Man(b1-4)GlcNAc(b1-4)GlcNAc
Method in brief: as §1

[19] = molecular target: Gal(b1-4)GlcNAc(b1-2)[Gal(b1-4)GlcNAc(b1-6)]Man(a1-6)[Gal(b1-4)GlcNAc(b1-2)Man(a1-3)]Man(b1-4)GlcNAc(b1-4)[Fuc(a1-6)]GlcNAc
Method in brief: as §1

[20] = molecular target: Gal(b1-4)GlcNAc(b1-3)Gal(b1-4)GlcNAc(b1-3)GalNAc
Method in brief: as §1

[21] = molecular target: Gal3S(b1-4)[Fuc(a1-3)]GlcNAc
Method in brief: as §1

Gal3S6S(b1-4)GlcNAc6S = molecular target: Gal3S6S(b1-4)GlcNAc6S
Method in brief: as §1

Gal6S(b1-4)GlcNAc6S = molecular target: Gal6S(b1-4)GlcNAc6S
Method in brief: as §1

GlcA(b1-6)Gal = molecular target: GlcA(b1-6)Gal
Method in brief: as §1

[22] = molecular target: GlcNAc(a1-6)Gal(b1-4)GlcNAc
Method in brief: as §1

[23] = molecular target: GlcNAc(b1-2)Man(a1-3)[GlcNAc(b1-4)][GlcNAc(b1-2)Man(a1-6)]Man(b1-4)GlcNAc(b1-4)[Fuc(a1-6)]GlcNAc
Method in brief: as §1

[24] = molecular target: GlcNAc(b1-3)Gal(b1-4)GlcNAc(b1-3)Gal(b1-4)GlcNAc(b1-3)Gal(b1-4)GlcNAc(b1-2)Man(a1-3)[GlcNAc(b1-3)Gal(b1-4)GlcNAc(b1-3)Gal(b1-4)GlcNAc(b1-3)Gal(b1-4)GlcNAc(b1-2)Man(a1-6)]Man(b1-4)GlcNAc(b1-4)[Fuc(a1-6)]GlcNAc
Method in brief: as §1

[25] = molecular target: GlcNAc(b1-3)[GlcNAc(b1-4)][GlcNAc(b1-6)]GlcNAc
Method in brief: as §1

[26] = molecular target: Man(a1-2)Man(a1-6)[Man(a1-3)]Man(a1-6)[Man(a1-2)Man(a1-2)Man(a1-3)]Man
Method in brief: as §1

[27] = molecular target: Man(a1-3)[Man(a1-6)]Man(a1-6)[Man(a1-3)]Man
Method in brief: as §1

[28] = molecular target: Neu5Ac(a2-3)Gal(b1-4)GlcNAc(b1-3)Gal(b1-4)[Fuc(a1-3)]GlcNAc
Method in brief: as §1

[29] = molecular target: Neu5Ac(a2-3)Gal(b1-4)[Fuc(a1-3)]GlcNAc(b1-3)Gal(b1-4)[Fuc(a1-3)]GlcNAc(b1-3)Gal(b1-4)[Fuc(a1-3)]GlcNAc
Method in brief: as §1

[30] = molecular target: Neu5Ac(a2-3)Gal(b1-4)[Fuc(a1-3)]GlcNAc6S
Method in brief: as §1

[31] = molecular target: Neu5Ac(a2-6)Gal(b1-4)GlcNAc
Method in brief: as §1

[32] = molecular target: Neu5Ac(a2-6)Gal(b1-4)GlcNAc(b1-2)[Neu5Ac(a2-6)Gal(b1-4)GlcNAc(b1-4)]Man(a1-3)[GlcNAc(b1-4)][Neu5Ac(a2-6)Gal(b1-4)GlcNAc(b1-2)[Neu5Ac(a2-6)Gal(b1-4)GlcNAc(b1-6)]Man(a1-6)]Man(b1-4)GlcNAc(b1-4)GlcNAc
Method in brief: as §1

[33] = molecular target: Neu5Ac(a2-6)Gal(b1-4)GlcNAc(b1-3)Gal(b1-4)GlcNAc
Method in brief: as §1

[34] = molecular target: Neu5Ac(a2-6)Gal(b1-4)GlcNAc(b1-3)GalNAc
Method in brief: as §1

[35] = molecular target: Neu5Ac(a2-8)Neu5Ac(a2-8)Neu5Ac(a2-8)Neu5Ac(a2-3)[GalNAc(b1-4)]Gal(b1-4)Glc
Method in brief: as §1

[36] = molecular target: Neu5Ac9Ac(a2-3)Gal(b1-4)GlcNAc
Method in brief: as §1

[37] = molecular target: Neu5Gc(a2-8)Neu5Gc(a2-3)Gal(b1-4)GlcNAc
Method in brief: as §1

B1: CFEM-PPl (Pichia pastoris), F2QPV1 (protein)
chain: AVATPPACLLACAAEVVKESSDCDALNNIQCICENEGSAIHACLESTCPDGLSSTALQSFEDVCESVGTEANLDE
Q: With B1 as the binder, how does the “glycan array binding signal (z-score)” value [1] read?
A: The value was -0.182.

Q: What about the “glycan array binding signal (z-score)” value [2] of the same binder?
A: Its value is -0.261.

Q: And the “glycan array binding signal (z-score)” value [3]?
A: Its value is -0.299.

Q: What about the “glycan array binding signal (z-score)” value (Fuc(a1-2)Gal(b1-4)Glc) of the same binder?
A: The value was -0.216.

Q: What about the “glycan array binding signal (z-score)” value [4] of the same binder?
A: The value was -0.252.

Q: What about the “glycan array binding signal (z-score)” value [5] of the same binder?
A: The value was -0.168.

Q: What about the “glycan array binding signal (z-score)” value [6] of the same binder?
A: The value was -0.271.

Q: And the “glycan array binding signal (z-score)” value [7]?
A: The value was 2.17.

Q: And the “glycan array binding signal (z-score)” value [8]?
A: The value was 0.273.

Q: And the “glycan array binding signal (z-score)” value [9]?
A: Its value is -0.051.

Q: What about the “glycan array binding signal (z-score)” value [10] of the same binder?
A: Its value is -0.151.

Q: What about the “glycan array binding signal (z-score)” value (Gal(a1-3)GalNAc) of the same binder?
A: The value was -0.249.

Q: And the “glycan array binding signal (z-score)” value (Gal(b1-3)Gal)?
A: Its value is 8.35.

Q: And the “glycan array binding signal (z-score)” value (Gal(b1-3)Gal(b1-4)GlcNAc)?
A: The value was 4.73.

Q: What about the “glycan array binding signal (z-score)” value (Gal(b1-3)GalNAc) of the same binder?
A: Its value is 4.58.

Q: What about the “glycan array binding signal (z-score)” value [11] of the same binder?
A: The value was 0.63.

Q: What about the “glycan array binding signal (z-score)” value (Gal(b1-3)GalNAc(b1-3)Gal) of the same binder?
A: Its value is 7.59.

Q: What about the “glycan array binding signal (z-score)” value [12] of the same binder?
A: Its value is 11.5.

Q: And the “glycan array binding signal (z-score)” value [13]?
A: The value was 1.48.

Q: What about the “glycan array binding signal (z-score)” value (Gal(b1-3)GlcNAc6S) of the same binder?
A: The value was 0.224.

Q: What about the “glycan array binding signal (z-score)” value [14] of the same binder?
A: Its value is -0.109.

Q: And the “glycan array binding signal (z-score)” value [15]?
A: Its value is 1.52.

Q: And the “glycan array binding signal (z-score)” value [16]?
A: The value was 8.06.

Q: What about the “glycan array binding signal (z-score)” value (Gal(b1-4)Glc6S) of the same binder?
A: Its value is 0.326.

Q: And the “glycan array binding signal (z-score)” value [17]?
A: Its value is -0.158.

Q: And the “glycan array binding signal (z-score)” value [18]?
A: The value was -0.371.

Q: And the “glycan array binding signal (z-score)” value [19]?
A: Its value is 0.199.

Q: What about the “glycan array binding signal (z-score)” value [20] of the same binder?
A: The value was -0.058.

Q: And the “glycan array binding signal (z-score)” value [21]?
A: Its value is -0.308.

Q: What about the “glycan array binding signal (z-score)” value (Gal3S6S(b1-4)GlcNAc6S) of the same binder?
A: Its value is -0.019.

Q: And the “glycan array binding signal (z-score)” value (Gal6S(b1-4)GlcNAc6S)?
A: The value was 0.881.

Q: And the “glycan array binding signal (z-score)” value (GlcA(b1-6)Gal)?
A: Its value is 1.49.

Q: What about the “glycan array binding signal (z-score)” value [22] of the same binder?
A: Its value is 1.68.

Q: What about the “glycan array binding signal (z-score)” value [23] of the same binder?
A: Its value is -0.286.

Q: What about the “glycan array binding signal (z-score)” value [24] of the same binder?
A: Its value is -0.05.

Q: And the “glycan array binding signal (z-score)” value [25]?
A: Its value is -0.262.

Q: What about the “glycan array binding signal (z-score)” value [26] of the same binder?
A: The value was -0.274.

Q: And the “glycan array binding signal (z-score)” value [27]?
A: Its value is -0.201.

Q: And the “glycan array binding signal (z-score)” value [28]?
A: Its value is -0.181.

Q: What about the “glycan array binding signal (z-score)” value [29] of the same binder?
A: Its value is -0.258.

Q: What about the “glycan array binding signal (z-score)” value [30] of the same binder?
A: Its value is -0.175.

Q: What about the “glycan array binding signal (z-score)” value [31] of the same binder?
A: The value was -0.156.

Q: And the “glycan array binding signal (z-score)” value [32]?
A: Its value is -0.31.

Q: What about the “glycan array binding signal (z-score)” value [33] of the same binder?
A: Its value is -0.404.

Q: What about the “glycan array binding signal (z-score)” value [34] of the same binder?
A: Its value is -0.218.

Q: What about the “glycan array binding signal (z-score)” value [35] of the same binder?
A: Its value is -0.099.

Q: And the “glycan array binding signal (z-score)” value [36]?
A: The value was -0.318.

Q: And the “glycan array binding signal (z-score)” value [37]?
A: Its value is -0.14.
